Screen size: about 1,300 compounds; about 270 (21%) were called active. Only a sample is shown. Measured potencies and affinities stand elsewhere. Unmarked numbers belong to inactive results.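 The calls were made as follows: active = dose-dependent rise or fall in viability, either side of zero, with half-maximal concentration at or below a set limit; inconclusive = flat curve at 30 to 70% viability loss, or poor fit; inactive = flat within 30% either way, or potency beyond limit.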

These results are taken from PubChem BioAssay AID540335 (Broad Institute, 2011).

The assay is described as follows: A375 melanoma cell viability reduction, dose response, counter-screen for MITF modulator project, cherry-pick samples, set 2 (AID 540335).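 Also: A375 human melanoma cells which do not depend on MITF; 0% = median of neutral control wells and 100% = double that signal.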 Conditions: CellTiter-Glo ATP luminescence, 24 h; series mostly up to 35 µM; activity change, negative = decreased viability: at the top concentration. A general note: The purpose of a counterscreen is to sort out artefacts and off-target activity.
For the compound `COc1cc(NC(=O)COc2ccccc2[N+](=O)[O-])ccc1NC(=O)c1cccs1`, the “activity change, negative = decreased viability” value is -36.8%. For `O=C(Cn1ncc(Cl)c(Cl)c1=O)Nc1ccc2c(c1)OCO2` the value was 26.9%; for `O=C(c1ccccc1)c1cc(Cl)ccc1N1C(=O)C=CC1=O`, -30.6%; for `O=C(N/N=C/c1ccc([N+](=O)[O-])o1)c1ccc(O)cc1`, -17.7%. For `Cc1cc(Sc2ncnc(N)c2[N+](=O)[O-])ncn1` the value was -35.7%; for `COc1cccc2sc(N3CCN(C(=O)c4ccc([N+](=O)[O-])o4)CC3)nc12`, -6.34%; for `Cc1cccc2sc(N(CCCN(C)C)C(=O)c3nc4ccccc4s3)nc12`, -16.6%.

In the case of `CN(C)c1ccc(C2=NOC(CN3C(=O)c4ccccc4S3(=O)=O)C2)cc1` (stereo not drawn), the “activity change, negative = decreased viability” value is 1.39%. For `COc1cc(OC)cc(-c2oc(=O)c3cc(OC)c(OC)cc3c2C(F)(F)F)c1` the value was -13.4%; for `CCN1CCN(c2ccc(Nc3ccnc4ccccc34)cc2)CC1`, -24%.

Take `CCOc1ccc(NC(=O)Nc2cccc(C(=O)O)c2)cc1`: the “activity change, negative = decreased viability” value is -33.1%.

Consider `O=C(Nc1nnc(Cc2ccccc2)s1)c1ccccc1`, for which the “activity change, negative = decreased viability” value was 4.38%. To `Cc1ccc(/C=N/Nc2ccc(C(=O)O)cc2)s1` belongs -4.8%.

As for `C/C(=N\NC(=O)C(c1ccccc1)c1ccccc1)c1ccccn1`, the “activity change, negative = decreased viability” value is -34.8%. Regarding `O=C(c1ccc([N+](=O)[O-])s1)N1CCN(c2ccccn2)CC1`, the “activity change, negative = decreased viability” value is 2.25%. For `O=c1c2ccccc2cnn1CCOc1ccccc1` the value was -29.7%; for `Cc1nc2ccccc2n1/N=C/c1ccc([N+](=O)[O-])s1`, -9.11%.

For `CCCOCc1ccc(O)c2ncccc12`, the “activity change, negative = decreased viability” value was -26.4%. For `CN(C)C1CCN(Cc2cc(COCc3ccccc3)c3cccnc3c2O)C1` (stereo not drawn) the value was -37.2%; for `Cc1cc(C(C)(C)C)cc(C)c1Cn1c2[n+](c3ccc(C(F)(F)F)cc31)CCCCC2`, -33.6%. Turning to `Cc1ccc(-n2nnnc2CNC(=O)c2ccc([N+](=O)[O-])o2)cc1C`, the “activity change, negative = decreased viability” value is 9.47%.

For the compound `Cc1nc2nc(C)c(NS(=O)(=O)c3ccc4c(c3)CCCC4)c(=O)n2[nH]1`, the “activity change, negative = decreased viability” value is 12.3%. To `CN(Cc1ccccc1)C1=CC(=[N+]2CCCC2)CC(C)(C)C1` belongs -13.8%. For `CCCN(CCC)C1=CC(=[N+]2CCCC2)CC(C)(C)C1` the value was -26.9%; for `CN(C)S(=O)(=O)c1ccc(-c2csc(N/N=C/c3ccco3)n2)cc1`, -2.6%; for `CCOc1ccc(N/C=C/C(=O)c2ccc(OC)c(OC)c2)cc1`, -11.4%.

For the compound `COc1ccc(C(=O)N/N=C/c2cc(Br)ccc2O)cc1OC`, the “activity change, negative = decreased viability” value was -39.9%. For `Cc1ccc(-c2n[nH]c(=O)c3ccccc23)cc1S(=O)(=O)NCC1CCCO1` (stereo not drawn) the value was 8.17%; for `COc1ccc(C(=O)/C=C/C(=O)N(CC(=O)NC2CCCCC2)Cc2ccc(F)cc2)c(O)c1`, -9.41%; for `COc1ccc(N/N=C/c2c(C(=O)O)ccc3ccccc23)cc1`, -34.8%. To `COc1ccc(NC(=O)NC(=O)c2ccccc2)cc1` belongs -1.06%. To `N#CC(C#N)=C1C=CC=CN1/C(=C\c1ccco1)C(=O)c1ccc(Cl)cc1` belongs 75.5%; to `COc1ccccc1-c1cc(C(F)(F)F)nc(S(C)(=O)=O)n1`, -3.05%.

Consider `Cc1ccc2c(C(=O)CCl)c(C)[nH]c2c1`, for which the “activity change, negative = decreased viability” value was -16.4%. Turning to `O=S(=O)(CC(CN1CCCCC1)N1CCCCC1)c1ccc2ccccc2c1` (stereo not drawn), the “activity change, negative = decreased viability” value was -11.5%. For `COc1ccc(C(=O)C(CN2CCOCC2)c2ccccc2)cc1` (stereo not drawn) the value was -14.1%.

Consider `CC(NC(=O)C12CC3CC(CC(C3)C1)C2)C(=O)NN=Cc1ccc([N+](=O)[O-])o1` (stereo not drawn), for which the “activity change, negative = decreased viability” value is -13.3%. To `COC1=C(c2ccccc2)C(=O)c2ccccc2C1=O` belongs -38.7%; to `COc1ccc(-c2nc(-c3ccccc3OC)no2)cc1OC`, 1.79%.

Turning to `CN1CCN(C2=C(NS(=O)(=O)c3cccs3)C(=O)c3ccccc3C2=O)CC1`, the “activity change, negative = decreased viability” value was -13.3%.

Consider `COc1ccc2nc(C)cc(NCc3cccc(C(F)(F)F)c3)c2c1`, for which the “activity change, negative = decreased viability” value is -29.6%. For `O=C1C=CC(=C(c2ccc(O)cc2)c2ccc(O)cc2)C=C1` the value was -22.9%.

`CC(C)(C)C(=O)/C(=C/c1ccncc1)n1cncn1`: the “activity change, negative = decreased viability” value was 7.09%.

As to `O=C(Nc1ccc2oc(-c3cccnc3)nc2c1)c1ccc([N+](=O)[O-])o1`, the “activity change, negative = decreased viability” value was -6.09%. `COc1ccccc1NC(=O)c1nc(S(=O)(=O)Cc2ccccc2)ncc1Cl`: the “activity change, negative = decreased viability” value is -24.6%. For `CC(=O)Nc1ccc(NC(=O)c2nc(S(=O)(=O)Cc3ccccc3)ncc2Cl)cc1` the value was -26.8%. As to `Cc1ccc(C(=O)c2cccc(N)c2)cc1C`, the “activity change, negative = decreased viability” value was 11.7%. For the compound `COc1cc(NC(=O)COc2cc(O)c3c(c2)OC(C)(C)CC3=O)cc(OC)c1OC`, the “activity change, negative = decreased viability” value is -22.9%. `O=C(CCl)Nc1cccc(S(=O)(=O)N2CCCCCC2)c1`: the “activity change, negative = decreased viability” value is -32%.

For the compound `Cc1cc(/C(N)=N/OC(=O)c2ccc(Cl)cc2)no1`, the “activity change, negative = decreased viability” value was 7.61%. To `CCCCN1CCc2c1nc1ccc(Br)cc1c2N` belongs -11.7%; to `O=C(COC(=O)c1ccccc1C(=O)c1ccc(Cl)c([N+](=O)[O-])c1)NC1CC1`, 16.1%; to `CCOc1ccc(-c2ccc(SC)nn2)cc1`, -38.4%. As to `Cc1ccc(C(=O)N/N=C\c2ccc([N+](=O)[O-])s2)cn1`, the “activity change, negative = decreased viability” value was -30.2%. To `CCN(CC)CCNC(=O)C1CCN(S(=O)(=O)c2c(C)noc2/C=C/c2ccccc2F)CC1` belongs -10.5%. To `Cc1cc(C)cc(OCC(=O)N/N=C/c2ccc([N+](=O)[O-])o2)c1` belongs -0.821%; to `N=c1n(CCN2CCCC2)c2ccccc2n1CC(O)c1ccc(Cl)c(Cl)c1` (stereo not drawn), -89.6%; to `O=C(CNc1cccc2ccccc12)N/N=C/c1ccc([N+](=O)[O-])o1`, -18.9%. For `Cc1ccccc1C(=O)N/N=C/c1ccc([N+](=O)[O-])s1` the value was -20.2%. As to `Cc1cc2ncn(/N=C/c3ccc([N+](=O)[O-])o3)c2cc1C`, the “activity change, negative = decreased viability” value is -15.1%.

On to `O=C(N/N=C/c1ccc([N+](=O)[O-])o1)c1cc2ccccc2o1`, for which the “activity change, negative = decreased viability” value was -33.2%. To `CC1(C(=O)N/N=C/c2ccc([N+](=O)[O-])o2)CC1(Br)Br` (stereo not drawn) belongs -10.2%; to `CCOC(=O)CCc1ccc(NC(=O)/C=C/c2ccc([N+](=O)[O-])o2)cc1`, -26.9%. For `CC(C)n1cc(/C=C/c2cc[n+](C)cc2)c2ccccc21` the value was -9.9%; for `COc1ccc(-n2c(C)cc(C(=O)CCl)c2C)cc1`, -8.15%; for `CCOc1ccc(-n2c(C)cc(C(=O)CCl)c2C)cc1`, -8.17%.

As to `O=C(Nc1ccc2nc3n(c(=O)c2c1)CCCCC3)c1cc([N+](=O)[O-])ccc1F`, the “activity change, negative = decreased viability” value is 47.5%. To `CCOC(=O)c1nnn(-c2ccc([N+](=O)[O-])cc2[N+](=O)[O-])c1C` belongs -24.6%. To `Cc1ccc(NC(=O)CCl)cc1S(=O)(=O)N1CCCCCC1` belongs -23.1%; to `O=C(Nc1ccc(-c2nc3ncccc3o2)cc1)c1ccc([N+](=O)[O-])o1`, -6.72%. For `CCN(CC)CCn1nc2c3c(cccc3c1=O)-c1ccccc1-2`, the “activity change, negative = decreased viability” value was -17.6%. For `Cc1ccc(NC(=O)CN(C)C(=O)Cn2ncc(Cl)c(Cl)c2=O)cc1` the value was 69.3%; for `COc1cc(C2C(C#N)=C(N)Oc3cc4c(cc32)OCO4)cc(OC)c1OC` (stereo not drawn), 8.17%.
